SMN2 splice enh = SMN2 splice variant enhancement. HEK293 SMN2-luciferase splicing reporter, luminescence, 30-36 h. Potency, µM (titrated, usually from 46.1 µM), actives largely listed as activators. hit rate 2.8% among 210,000. AID 1458; also: nearly all actives have a fitted effect of over 55% in size
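HEK293 cells carry an SMN2 […]–luciferase reporter in which exon 7 inclusion puts luciferase in frame. Cells were plated 10-12 h before compound addition, then incubated 30-36 h at 37C. ONE-Glo luminescence was read; sodium butyrate at 4.5 mM final served as control.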
FLuc modulator = inhibits or activates purified firefly luciferase, miR-21 counter-screen | P08659 | purified FLuc, Km substrates, luminescence inhibition | Potency, µM (highest dose often 57.5 µM), usual class: inhibitors | hit rate 6.9% among 360,000 | AID 588342; also: nearly all actives have a fitted effect of over 55% in size
Target sequence (P08659 whole entry, looked up): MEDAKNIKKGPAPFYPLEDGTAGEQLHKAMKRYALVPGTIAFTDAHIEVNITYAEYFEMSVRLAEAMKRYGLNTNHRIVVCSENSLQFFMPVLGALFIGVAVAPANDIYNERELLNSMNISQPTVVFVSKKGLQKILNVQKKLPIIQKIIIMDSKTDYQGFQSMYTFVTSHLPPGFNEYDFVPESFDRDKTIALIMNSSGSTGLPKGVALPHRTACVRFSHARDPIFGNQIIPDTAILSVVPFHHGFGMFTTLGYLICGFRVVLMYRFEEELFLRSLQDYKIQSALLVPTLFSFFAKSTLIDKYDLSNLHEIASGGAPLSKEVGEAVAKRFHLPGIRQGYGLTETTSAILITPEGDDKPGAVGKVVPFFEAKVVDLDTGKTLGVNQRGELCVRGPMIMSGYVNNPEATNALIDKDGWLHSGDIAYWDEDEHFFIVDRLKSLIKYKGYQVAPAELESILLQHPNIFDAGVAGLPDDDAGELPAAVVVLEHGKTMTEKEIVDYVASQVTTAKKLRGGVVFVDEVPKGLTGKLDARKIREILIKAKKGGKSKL
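Purified P. pyralis luciferase, 10 nM final, with Km-level 10 uM D-luciferin and 10 uM ATP in 50 mM Tris acetate pH 7.5, 10 mM Mg acetate, 0.01% Tween-20, 0.05% BSA; 6-point qHTS titration about 60 µM downward; luminescence read.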
Rab9 prom act = Rab9 promoter activation; hit rate 2.8% among 320,000; Potency, µM (top dose mostly 9.22 µM), usual class: activators; AID 485297; Huh7 Rab9 promoter-luciferase reporter, luminescence, 24 h; also: nearly all actives have a fitted effect of over 60% in size
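Promoter activation is measured as luciferase luminescence in Huh7 cells stably transfected with a Rab9 promoter–luciferase construct, following 24 h compound exposure at 37 °C and 10 min reagent incubation at ambient temperature.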
ELG1 genotox = inducers of genotoxicity in HEK293T ELG1-luciferase cells; Potency, µM (series often up to 46 µM), hits mostly activators; AID 504466; HEK293T ELG1-luciferase reporter, luminescence, 16 h; hit rate 1.3% among 330,000; also: nearly all actives have a fitted effect of over 60% in size
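HEK293T cells expressing luciferase-tagged ELG1 were exposed to compound or DMSO vehicle for 16 hr at 37 °C and 5% CO2. Luciferase activity was then measured with ONE-Glo after 30 min at room temperature.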
Luc counter = Kinase-Glo luciferase inhibition (counter-screen); Kinase-Glo luciferase, ATP luminescence, 8 min; AID 1379; hit rate 0.28% among 200,000; Potency, µM (titrated, usually from 38.3 µM), hits mostly inhibitors; Q27757; also: nearly all actives have a fitted effect of over 60% in size
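Recombinant Kinase-Glo luciferase, 10 uM ATP (linear range), luciferin; imidazole pH 7.2 / KCl / MgCl2 / Tween / BSA buffer; 8 min RT; luminescence.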
NPC1 promoter act = NPC1 promoter activation | Huh7 NPC1 promoter luciferase reporter, 24 h | Potency, µM (highest dose often 9.22 µM), usual class: activators | hit rate 2.4% among 320,000 | AID 485313; also: nearly all actives have a fitted effect of over 60% in size
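Cells: Huh7 expressing luciferase under the NPC1 promoter, 1500/well. Seeded 2 h, compound added, incubated 24 h at 37 °C. Luciferase reagent, 10 min ambient, then luminescence.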
A number is an active result; [ ] = another dose, or the depositor's remark. The list is not random: actives were taken first. Their share in the collection is about 7.3%. Calls follow the shape of the dose curve; as a rule, active = well fitted curve in the direction sought with a large enough effect; inconclusive = small, poorly fitted or top-dose-only effect, or another doubt; inactive = no such curve, though single readings can be large; an effect the other way counts as inactive or inconclusive.

How did Cc1cc2c(cc1S(=O)(=O)N(CCO)Cc1ccccc1)OCC(=O)N2 do in these assays?
FLuc modulator: inactive

What do the screens show for `O=C(Nc1ccc2ccccc2c1)c1cccc([N+](=O)[O-])c1`?
FLuc modulator: 12µM; Rab9 prom act: inconclusive; ELG1 genotox: inconclusive; NPC1 promoter act: inconclusive

How did Oc1c(C(c2ccccc2Cl)N2CCC(O)CC2)sc2nc(-c3ccco3)nn12 (centres undefined) do in these assays?
FLuc modulator: inactive

How did Cc1ccc(/C(N)=N/OC(=O)c2ccc(Cl)cc2Cl)cc1 do in these assays?
SMN2 splice enh: 11µM; FLuc modulator: 1.1µM; Rab9 prom act: 2.5µM; ELG1 genotox: inconclusive; Luc counter: inactive; NPC1 promoter act: 3.2µM

What do the screens show for `COc1ccccc1CCNS(=O)(=O)CCNC(=O)c1ccccc1`?
FLuc modulator: inactive; Rab9 prom act: inactive; ELG1 genotox: inactive; NPC1 promoter act: inactive

Results for S=c1[nH]c2cc3ccccc3cc2[nH]1 ?
FLuc modulator: 4.78µM; Rab9 prom act: inactive; ELG1 genotox: inconclusive; NPC1 promoter act: inactive

Results for O=C(O)CNCCc1ccccc1 ?
SMN2 splice enh: inactive[9.22 µM]; Luc counter: inactive[7.66 µM]

How did Cc1ccc(CNC(=O)C(C)n2nc(C)c3sc4ccccc4c3c2=O)cc1 (centres undefined) do in these assays?
FLuc modulator: 13.5µM

Results for Cc1nn(-c2ccc(Br)cc2)c(=O)c2ccccc12 ?
FLuc modulator: 8.5µM; Rab9 prom act: 2.8µM; ELG1 genotox: inactive; NPC1 promoter act: inconclusive

What do the screens show for `Cc1ccc(-c2cn3cccnc3n2)cc1`?
FLuc modulator: 15µM; Rab9 prom act: inconclusive; ELG1 genotox: inactive; Luc counter: inconclusive; NPC1 promoter act: 2.8µM

How did Cc1nc(NC(=O)CCl)sc1C(=O)N(C)C do in these assays?
FLuc modulator: inactive; Rab9 prom act: inactive; ELG1 genotox: inactive; Luc counter: inactive; NPC1 promoter act: inactive

Results for Cc1cc2nc(SCC(=O)Nc3ccccc3C(=O)O)[nH]c2cc1C ?
SMN2 splice enh: inactive; FLuc modulator: 10.7µM; Rab9 prom act: inactive; ELG1 genotox: inconclusive; Luc counter: inactive; NPC1 promoter act: inactive

Results for CCCCOC(=O)Nc1nnc(/C=C/c2ccc(OC)cc2)s1 ?
SMN2 splice enh: inactive; FLuc modulator: inconclusive; Rab9 prom act: inactive; ELG1 genotox: inactive; Luc counter: inactive; NPC1 promoter act: inactive

How did COc1ccc(S(=O)(=O)c2cnc(SCC(=O)Nc3cc(F)ccc3C)[nH]c2=O)cc1Cl do in these assays?
SMN2 splice enh: inactive; FLuc modulator: 9.5µM

What do the screens show for `COc1cccc(/C=C2\SC(=S)N(CCC(=O)NNC(=O)c3ccccc3OC)C2=O)c1`?
FLuc modulator: inactive; Rab9 prom act: inactive; ELG1 genotox: inactive; NPC1 promoter act: inactive

What do the screens show for `Cc1sc2ncn(/N=C/c3ccco3)c(=O)c2c1C`?
FLuc modulator: 11µM; Rab9 prom act: inconclusive; ELG1 genotox: inconclusive; NPC1 promoter act: inactive

How did CCOC(=O)c1sc(NC(=O)c2cc(CC)on2)c(C(=O)OCC)c1C do in these assays?
SMN2 splice enh: inactive; FLuc modulator: inactive

What do the screens show for `COC(=O)c1ccc2c(=O)n(CC3CCCO3)c(SCC(=O)Nc3ccccc3OC)nc2c1` (centres undefined)?
SMN2 splice enh: inactive; FLuc modulator: 6.75µM; Rab9 prom act: inactive; ELG1 genotox: inactive; Luc counter: inactive; NPC1 promoter act: inactive

Results for O=C(N/N=C/c1ccccc1)c1sccc1OCc1ccc(F)cc1 ?
SMN2 splice enh: inactive; FLuc modulator: 19µM; Rab9 prom act: inactive; ELG1 genotox: inactive; Luc counter: inactive; NPC1 promoter act: inactive

Results for CC1CCc2c(sc(NC(=O)COC(=O)C3CCCO3)c2C#N)C1 (centres undefined) ?
SMN2 splice enh: inactive; FLuc modulator: inconclusive; Rab9 prom act: inactive; ELG1 genotox: inactive; Luc counter: inactive; NPC1 promoter act: inactive

How did Cc1ccc(NC(=O)CCn2nc(C)c(S(=O)(=O)N3CCCCC3)c2C)cc1Cl do in these assays?
FLuc modulator: inactive

What do the screens show for `COc1ccc(C2CC(=O)N(CC(=O)Nc3ccc(C)c(Cl)c3)c3ccccc3S2)cc1OC` (centres undefined)?
SMN2 splice enh: inactive; FLuc modulator: inactive

What do the screens show for `CC(/C=N/NC(=O)c1ccc(Cn2cc([N+](=O)[O-])cn2)o1)=C\c1ccccc1`?
FLuc modulator: 2.4µM; Rab9 prom act: inactive[1.84 µM]; ELG1 genotox: inactive; NPC1 promoter act: inconclusive

How did CCOC(=O)c1ccc(NC(=O)C2C3CCCCC32)cc1 (centres undefined) do in these assays?
FLuc modulator: 15.1µM; Rab9 prom act: inconclusive; ELG1 genotox: inactive; NPC1 promoter act: inconclusive

Results for O=C(Nc1ccccc1NC(=O)NC1CCCCC1)NC1CCCCC1 ?
SMN2 splice enh: inactive; FLuc modulator: inconclusive; Rab9 prom act: inactive; ELG1 genotox: inactive; Luc counter: inactive; NPC1 promoter act: inactive

What do the screens show for `CCOc1ccc(C=Nc2cccc3ncccc23)cc1`?
SMN2 splice enh: inactive; FLuc modulator: 21.3µM; Rab9 prom act: inactive; ELG1 genotox: inactive; Luc counter: inactive; NPC1 promoter act: inactive

How did Cc1cccn2cc(-c3ccc(F)cc3)nc12 do in these assays?
FLuc modulator: 2.4µM; Rab9 prom act: 1.8µM; ELG1 genotox: 0.92µM; NPC1 promoter act: 1.1µM

What do the screens show for `Cc1ccc(NC(=O)C(=O)NN=C2CCCC2)cc1C`?
FLuc modulator: 13µM; Rab9 prom act: inconclusive; ELG1 genotox: inactive; Luc counter: inactive; NPC1 promoter act: inactive

What do the screens show for `Cn1c(-c2ccccc2F)cc2onc(-c3ccccc3)c2c1=O`?
FLuc modulator: 0.54µM; Rab9 prom act: 0.4µM; ELG1 genotox: 0.46µM; NPC1 promoter act: 0.32µM

How did COc1ccc(NC(=O)COC(=O)C2CCC2)cc1Cl do in these assays?
FLuc modulator: inactive; Rab9 prom act: inactive; ELG1 genotox: inactive; NPC1 promoter act: inactive

Results for O=C(/C=C/c1ccc(Cl)cc1Cl)n1cccn1 ?
SMN2 splice enh: inactive; FLuc modulator: 3.8µM; Rab9 prom act: inactive; ELG1 genotox: inactive; Luc counter: inactive; NPC1 promoter act: inactive

How did COc1cccc(C(=O)Nc2cccc(SC)c2)c1 do in these assays?
SMN2 splice enh: inconclusive; FLuc modulator: 9.5µM; Rab9 prom act: inconclusive; ELG1 genotox: 9.2µM; Luc counter: inactive; NPC1 promoter act: inactive

Results for CS(=O)(=O)c1ccc(C(=O)Nc2ccc(N3CCCCC3)cc2)c(Cl)c1 ?
SMN2 splice enh: inactive; FLuc modulator: inactive; Rab9 prom act: inactive; ELG1 genotox: inactive; Luc counter: inactive; NPC1 promoter act: inactive
